Test results published in PubChem BioAssay (EPA / NIEHS).
Results filed as inconclusive are left out. The source made the active and inactive calls. The calls were made as follows, unless noted: active = hit-call score of the fitted dose curve at least 0.9, where 1 is the maximum; inconclusive = response in the unintended direction; inactive = score below 0.9.

What was measured:
[1] = ATG_TAL_CIS: Attagene CIS-FACTORIAL HepG2 Assay for human TAL Basal Promoter (AID 2282966; active = hit-call score of the fitted dose curve at least 0.9, where 1 is the maximum; inactive = score below 0.9;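 also: background control endpoint measuring basal TAL promoter reporter mRNA not a specific factor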); conditions: HepG2 Attagene cis-factorial TAL promoter reporter; actives raise or lower the signal
Outline: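 Human hepatoma HepG2 cells, transfected with promoter-regulated reporter units, were treated 24 h. Reporter transcript levels, measured through RT-PCR and capillary electrophoresis, were fitted for gain or loss relative to DMSO.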

[2] = ATG_TGFb_CIS: Attagene CIS-FACTORIAL HepG2 Assay for human Transforming Growth Factor (TGF) (AID 2282967; active = hit-call score of the fitted dose curve at least 0.9, where 1 is the maximum; inactive = score below 0.9); conditions: HepG2 Attagene CIS TGFb reporter, mRNA transcription; actives raise or lower the signal
Outline: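 Cells were dosed for 24 hours, after which total RNA was reverse-transcribed and reporter sequences amplified, labeled and sized by capillary electrophoresis. Activity was fitted in both directions against DMSO.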

[3] = target: Nuclear receptor subfamily 1 group I member 3 (Homo sapiens) (UniProt Q14994); experiment: ATG_CAR_TRANS: Attagene TRANS-FACTORIAL HepG2 Assay for human Constitutive Androstane Receptor (CAR) (AID 2282969); conditions: HepG2 Attagene TRANS-FACTORIAL CAR reporter;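 also: activators raise reporter mRNA above DMSO so AC50 marks induction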
Outline: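 Transiently transfected HepG2, multiplex TRANS reporters (CAR-Gal4 chimera driving GAL4-UAS reporter). 24 h dosing. Readout: reporter transcript by RT-PCR + capillary electrophoresis, fluorescence intensity; positive direction vs DMSO.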

[4] = target: Estrogen receptor (Homo sapiens) (UniProt P03372); experiment: ATG_ERa_TRANS: Attagene TRANS-FACTORIAL HepG2 Assay for human Estrogen Receptor alpha (ERa) (AID 2282970); conditions: HepG2 Attagene TRANS ERa GAL4 reporter, mRNA
Outline: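 Signal derives from fluorescence of labelled reporter PCR fragments separated by capillary electrophoresis. HepG2 cells transiently carrying multiple GAL4-UAS reporter units were treated 24 hours, and induction above DMSO baseline was fitted as activity.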

[5] = target: X-box-binding protein 1 (Homo sapiens) (UniProt P17861); experiment: ATG_Xbp1_CIS: Attagene CIS-FACTORIAL HepG2 Assay for human X-box Binding Protein 1 (XBP1) (AID 2282972; active = hit-call score of the fitted dose curve at least 0.9, where 1 is the maximum; inactive = score below 0.9); conditions: HepG2 XBP1 cis-element reporter, Attagene multiplex; actives raise or lower the signal
Outline: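 Human hepatoma HepG2, cis-element reporter system, 24 h treatment; mRNA quantified by RT-PCR/CE fluorescence; fit relative to DMSO.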

[6] = ATG_M_19_TRANS: Attagene TRANS-FACTORIAL HepG2 Assay for M19 Transcription Factor (Internal Marker) (AID 2282974); conditions: HepG2 Attagene TRANS-FACTORIAL M19 internal marker reporter
Outline: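 24 h chemical exposure of transiently transfected HepG2 (MRTU library). RNA → oligo(dT) RT → PCR → 6-FAM labelling → HpaI cut → CE fluorescence. Positive-direction fit vs DMSO baseline; background internal-marker readout.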

[7] = target: Glucocorticoid receptor (Homo sapiens) (UniProt P04150); experiment: ATG_GR_TRANS: Attagene TRANS-FACTORIAL HepG2 Assay for human Glucocorticoid Receptor (GR) (AID 2282978); conditions: HepG2 Attagene TRANS GR reporter, mRNA transcription;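 also: activators score as hits since higher reporter transcript over DMSO is fitted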
Outline: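 Transient MRTU transfection of HepG2 (GAL4-UAS reporters, exogenous NR-GAL4 chimeras), 24 h dosing. Readout: reporter transcript via RT-PCR + capillary electrophoresis fluorescence. Positive direction vs DMSO baseline.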

[8] = target: Bile acid receptor (Homo sapiens) (UniProt Q96RI1); experiment: ATG_FXR_TRANS: Attagene TRANS-FACTORIAL HepG2 Assay for Farnesoid X Receptor (FXR) (AID 2282979); conditions: HepG2 Attagene TRANS FXR-GAL4 reporter transcription;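 also: hits raise reporter mRNA above DMSO so AC50 marks FXR activation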
Outline: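 After 24 h chemical treatment of transfected HepG2 cells, GAL4-UAS reporter transcripts driven by an exogenous FXR-GAL4 fusion were measured by RT-PCR and capillary electrophoresis. Increases over DMSO were fitted.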

[9] = target: Hepatocyte nuclear factor 4-alpha (Homo sapiens) (UniProt P41235); experiment: ATG_HNF4a_TRANS: Attagene TRANS-FACTORIAL HepG2 Assay for human Hepatocyte Nuclear Factor 4 alpha (HNF4a) (AID 2282982); conditions: HepG2 HNF4a transactivation reporter, mRNA readout
Outline: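 Transient MRTU transfection of HepG2, 24 h dosing. Readout: reporter mRNA via RT-PCR + capillary electrophoresis, fluorescence; activity fit upward relative to DMSO control.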

[10] = ATG_M_06_TRANS: Attagene TRANS-FACTORIAL HepG2 Assay for M06 Transcription Factor (Internal Marker) (AID 2282983); conditions: HepG2 Attagene TRANS M06 internal marker reporter
Outline: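 Multi-reporter-transfected HepG2, 24 h treatment; reporter transcripts quantified via RT-PCR, primer-extension labelling and CE. DMSO-normalized gain-of-signal fit.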

[11] = target: Nuclear receptor subfamily 4 group A member 2 (Homo sapiens) (UniProt P43354); experiment: ATG_NURR1_TRANS: Attagene TRANS-FACTORIAL HepG2 Assay for human Nuclear Receptor Related Protein 1 (NURR1) (AID 2282985); conditions: HepG2 Attagene TRANS reporter, mRNA readout
Outline: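 Read-out: reporter mRNA induction by RT-PCR plus capillary electrophoresis with fluorescence detection, after 24 h dosing of transfected HepG2 cells. Exogenous NR-Gal4 chimera activity drives GAL4-UAS reporter; activity fitted upward versus DMSO.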

[12] = target: Transcriptional activator Myb (Homo sapiens) (UniProt P10242); experiment: ATG_Myb_CIS: Attagene CIS-FACTORIAL HepG2 Assay for human Myeloblastosis (Myb) Proto-Oncogene Transcription Factor (AID 2282986; active = hit-call score of the fitted dose curve at least 0.9, where 1 is the maximum; inactive = score below 0.9); conditions: HepG2 Attagene CIS-FACTORIAL Myb reporter transcription; actives raise or lower the signal
Outline: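 HepG2, transient MRTU transfection (cis-element promoters, endogenous TF activity), 24 h compound exposure. Readout: reporter mRNA via RT-PCR, 6-FAM labeling, HpaI digest, capillary electrophoresis. Gain/loss fit vs DMSO.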

[13] = target: Nuclear respiratory factor 1 (Homo sapiens) (UniProt Q16656); experiment: ATG_NRF1_CIS: Attagene CIS-FACTORIAL HepG2 Assay for human Nuclear Respiratory Factor 1 (NRF1) Orphan Gene (AID 2282987; active = hit-call score of the fitted dose curve at least 0.9, where 1 is the maximum; inactive = score below 0.9); conditions: HepG2 NRF1 cis-element reporter, Attagene multiplex; actives raise or lower the signal
Outline: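 Endogenous NRF1-driven reporter transcription measured in transiently transfected human HepG2 liver cells. Readout: reporter mRNA by RT-PCR and capillary electrophoresis with fluorescence detection, 24 h post-dosing. Gain or loss of signal fitted relative to DMSO baseline.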

[14] = target: Estrogen-related receptor gamma (Homo sapiens) (UniProt P62508); experiment: ATG_ERRg_TRANS: Attagene TRANS-FACTORIAL HepG2 Assay for human Estrogen-Related Receptor gamma (ERRg) (AID 2282977); conditions: HepG2 Attagene TRANS reporter, ERRg transactivation;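 also: hits increase reporter signal over DMSO so potencies reflect activators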
Outline: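 Exogenous NR-Gal4 chimera activity was assessed in HepG2 cells bearing transfected GAL4-UAS reporters. After 24 h dosing, total RNA underwent RT-PCR, fluorescent primer extension and HpaI digestion before capillary electrophoresis, with gain of signal scored against DMSO.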

[15] = target: Oxysterols receptor LXR-beta (Homo sapiens) (UniProt P55055); experiment: ATG_LXRb_TRANS: Attagene TRANS-FACTORIAL HepG2 Assay for human Liver X Receptor beta (LXRb) (AID 2282981); conditions: HepG2 Attagene TRANS GAL4-LXRb reporter, mRNA
Outline: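 Readout: fluorescent reporter mRNA fragments resolved by capillary electrophoresis after RT-PCR. System: transiently transfected human HepG2, exogenous LXRb-Gal4 chimera driving GAL4-UAS reporter, 24 h dosing. Activity fitted upward against DMSO baseline.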

[16] = ATG_M_32_TRANS: Attagene TRANS-FACTORIAL HepG2 Assay for M32 Transcription Factor (Internal Marker) (AID 2282984); conditions: HepG2 Attagene TRANS M32 internal marker reporter
Outline: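 Read-out: fluorescent reporter cDNA fragments resolved by capillary electrophoresis after RT-PCR of total RNA. Transfected HepG2 cells were exposed to chemical for 24 h. Activity scored in the positive direction relative to DMSO.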

[17] = ATG_GAL4_TRANS: Attagene TRANS-FACTORIAL HepG2 Assay for GAL4 (Internal Marker) (AID 2282976); conditions: HepG2 Attagene TRANS GAL4 internal marker reporter
Outline: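 Liver HepG2 line bearing multiplexed GAL4-UAS reporter constructs; 24 h chemical treatment. Transcripts were quantified as fluorescent fragments on capillary electrophoresis after RT-PCR and HpaI cut, with activity fitted upward from DMSO.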

[18] = ATG_VDRE_CIS: Attagene CIS-FACTORIAL HepG2 Assay for human Vitamin D Receptor Element (VDRE) (AID 2282968; active = hit-call score of the fitted dose curve at least 0.9, where 1 is the maximum; inactive = score below 0.9); conditions: HepG2 VDRE cis-reporter transcription, actives raise or lower the signal
Outline: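 Transient MRTU transfection of HepG2, 24 h compound exposure. Readout: reporter transcripts via RT-PCR and capillary electrophoresis, fluorescence. Bidirectional fit vs DMSO.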

[19] = target: Steroid hormone receptor ERR1 (Homo sapiens) (UniProt P11474); experiment: ATG_ERRa_TRANS: Attagene TRANS-FACTORIAL HepG2 Assay for human Estrogen-Related Receptor alpha (ERRa) (AID 2282971); conditions: HepG2 Attagene TRANS reporter, ERRa transactivation
Outline: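 Signal gain relative to DMSO for an ERRa-Gal4 chimeric receptor, read as reporter mRNA by RT-PCR/capillary electrophoresis. Human HepG2 liver cells, transient multiplex reporter transfection, 24 h chemical exposure.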

[20] = target: Oxysterols receptor LXR-alpha (Homo sapiens) (UniProt Q13133); experiment: ATG_LXRa_TRANS: Attagene TRANS-FACTORIAL HepG2 Assay for human Liver X Receptor alpha (LXRa) (AID 2282980); conditions: HepG2 Attagene TRANS reporter, LXRa transactivation
Outline: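 In this multiplexed TRANS system, compounds act on HepG2 cells carrying GAL4-UAS reporter units and a receptor-GAL4 fusion for 24 h. Induced reporter RNA is amplified, fluorescently labelled and sized by capillary electrophoresis, with DMSO as baseline.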

Measured: AC50

Chain of Transcriptional activator Myb (Homo sapiens) (P10242 whole entry, looked up): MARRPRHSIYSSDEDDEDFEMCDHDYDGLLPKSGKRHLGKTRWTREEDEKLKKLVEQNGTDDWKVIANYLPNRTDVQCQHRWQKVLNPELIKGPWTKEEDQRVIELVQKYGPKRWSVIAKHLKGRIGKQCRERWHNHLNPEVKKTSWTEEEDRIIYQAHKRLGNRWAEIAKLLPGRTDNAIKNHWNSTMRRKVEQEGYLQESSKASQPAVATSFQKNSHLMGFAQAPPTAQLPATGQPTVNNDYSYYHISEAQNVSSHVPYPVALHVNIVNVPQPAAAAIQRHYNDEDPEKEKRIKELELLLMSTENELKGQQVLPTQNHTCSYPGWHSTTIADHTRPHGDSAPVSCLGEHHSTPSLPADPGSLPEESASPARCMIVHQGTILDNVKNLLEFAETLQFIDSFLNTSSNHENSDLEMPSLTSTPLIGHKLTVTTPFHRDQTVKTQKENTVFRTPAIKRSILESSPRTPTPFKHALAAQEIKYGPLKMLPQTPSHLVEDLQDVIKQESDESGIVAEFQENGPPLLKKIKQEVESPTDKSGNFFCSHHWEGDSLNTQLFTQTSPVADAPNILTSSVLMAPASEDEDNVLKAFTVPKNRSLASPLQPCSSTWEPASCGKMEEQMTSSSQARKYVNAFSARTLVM
Chain of Glucocorticoid receptor (Homo sapiens) (P04150 whole entry, looked up, the tested form may be a part): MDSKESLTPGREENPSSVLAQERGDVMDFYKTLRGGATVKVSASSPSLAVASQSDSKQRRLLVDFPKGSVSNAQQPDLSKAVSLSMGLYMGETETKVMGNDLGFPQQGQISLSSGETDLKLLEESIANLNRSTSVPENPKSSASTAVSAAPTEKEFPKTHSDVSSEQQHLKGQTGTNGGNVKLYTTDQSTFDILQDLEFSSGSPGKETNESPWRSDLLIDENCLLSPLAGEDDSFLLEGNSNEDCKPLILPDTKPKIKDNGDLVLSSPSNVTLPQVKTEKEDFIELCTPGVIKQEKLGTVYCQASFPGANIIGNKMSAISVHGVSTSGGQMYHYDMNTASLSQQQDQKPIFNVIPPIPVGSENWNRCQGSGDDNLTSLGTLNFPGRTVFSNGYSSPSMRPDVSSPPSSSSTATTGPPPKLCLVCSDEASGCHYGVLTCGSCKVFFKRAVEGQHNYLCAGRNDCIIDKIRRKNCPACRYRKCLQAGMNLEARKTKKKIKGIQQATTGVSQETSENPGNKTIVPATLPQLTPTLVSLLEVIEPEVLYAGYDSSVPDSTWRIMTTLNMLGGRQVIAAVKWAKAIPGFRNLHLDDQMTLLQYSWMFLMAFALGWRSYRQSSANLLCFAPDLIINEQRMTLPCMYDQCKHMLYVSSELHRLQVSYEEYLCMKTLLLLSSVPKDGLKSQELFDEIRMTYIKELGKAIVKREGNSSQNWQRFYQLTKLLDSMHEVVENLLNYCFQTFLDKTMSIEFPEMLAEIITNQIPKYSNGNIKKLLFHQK
Chain of Nuclear respiratory factor 1 (Homo sapiens) (Q16656 whole entry, looked up): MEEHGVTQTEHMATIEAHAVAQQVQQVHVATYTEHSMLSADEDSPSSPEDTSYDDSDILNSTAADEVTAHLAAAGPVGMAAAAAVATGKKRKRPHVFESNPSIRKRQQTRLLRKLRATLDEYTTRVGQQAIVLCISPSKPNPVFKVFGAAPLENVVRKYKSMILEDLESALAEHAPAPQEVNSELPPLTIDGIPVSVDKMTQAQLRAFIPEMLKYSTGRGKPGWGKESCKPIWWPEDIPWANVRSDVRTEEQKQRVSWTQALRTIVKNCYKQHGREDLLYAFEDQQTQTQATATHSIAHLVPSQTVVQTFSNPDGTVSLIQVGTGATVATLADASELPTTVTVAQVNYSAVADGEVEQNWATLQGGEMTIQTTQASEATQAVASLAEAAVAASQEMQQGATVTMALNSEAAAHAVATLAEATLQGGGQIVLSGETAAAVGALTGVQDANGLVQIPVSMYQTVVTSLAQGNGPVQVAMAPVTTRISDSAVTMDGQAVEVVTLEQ
Chain of X-box-binding protein 1 (Homo sapiens) (P17861 whole entry, looked up): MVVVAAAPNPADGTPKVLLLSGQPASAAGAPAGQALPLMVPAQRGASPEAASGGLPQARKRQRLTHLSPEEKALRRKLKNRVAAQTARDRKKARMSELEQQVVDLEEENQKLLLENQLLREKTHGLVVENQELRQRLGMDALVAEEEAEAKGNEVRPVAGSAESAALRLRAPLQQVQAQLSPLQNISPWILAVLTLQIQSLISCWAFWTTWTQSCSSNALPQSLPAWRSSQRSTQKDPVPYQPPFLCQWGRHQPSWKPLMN
Chain of Estrogen receptor (Homo sapiens) (P03372 whole entry, looked up, the tested form may be a part): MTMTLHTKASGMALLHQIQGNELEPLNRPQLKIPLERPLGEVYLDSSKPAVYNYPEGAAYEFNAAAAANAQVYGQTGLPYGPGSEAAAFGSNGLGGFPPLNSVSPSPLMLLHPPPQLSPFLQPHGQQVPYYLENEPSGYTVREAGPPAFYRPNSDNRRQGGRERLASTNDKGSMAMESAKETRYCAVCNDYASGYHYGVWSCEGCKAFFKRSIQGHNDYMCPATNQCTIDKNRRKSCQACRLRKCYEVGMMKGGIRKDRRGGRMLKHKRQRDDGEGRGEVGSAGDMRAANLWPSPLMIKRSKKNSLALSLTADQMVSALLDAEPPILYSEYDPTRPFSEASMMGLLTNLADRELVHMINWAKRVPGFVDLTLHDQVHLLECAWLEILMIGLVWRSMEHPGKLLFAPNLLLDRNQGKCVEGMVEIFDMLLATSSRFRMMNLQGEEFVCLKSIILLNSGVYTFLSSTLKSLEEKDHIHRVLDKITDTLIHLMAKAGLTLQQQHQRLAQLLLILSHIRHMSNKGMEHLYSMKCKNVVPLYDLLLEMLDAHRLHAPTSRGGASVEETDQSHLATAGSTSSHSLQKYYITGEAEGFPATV
Chain of Bile acid receptor (Homo sapiens) (Q96RI1 whole entry, looked up, the tested form may be a part): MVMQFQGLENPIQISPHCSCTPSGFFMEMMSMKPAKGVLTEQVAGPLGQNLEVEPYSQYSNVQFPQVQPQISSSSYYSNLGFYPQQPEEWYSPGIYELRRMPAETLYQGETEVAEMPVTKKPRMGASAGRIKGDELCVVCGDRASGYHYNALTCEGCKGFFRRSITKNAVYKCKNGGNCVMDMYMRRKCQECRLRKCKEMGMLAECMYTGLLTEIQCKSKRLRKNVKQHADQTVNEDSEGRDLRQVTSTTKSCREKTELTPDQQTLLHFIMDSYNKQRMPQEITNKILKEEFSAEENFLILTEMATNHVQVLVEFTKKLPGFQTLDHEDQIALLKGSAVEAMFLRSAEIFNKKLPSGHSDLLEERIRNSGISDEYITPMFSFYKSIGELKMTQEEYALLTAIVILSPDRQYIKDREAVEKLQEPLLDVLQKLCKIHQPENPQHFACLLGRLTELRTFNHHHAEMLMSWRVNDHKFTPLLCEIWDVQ
Chain of Hepatocyte nuclear factor 4-alpha (Homo sapiens) (P41235 whole entry, looked up): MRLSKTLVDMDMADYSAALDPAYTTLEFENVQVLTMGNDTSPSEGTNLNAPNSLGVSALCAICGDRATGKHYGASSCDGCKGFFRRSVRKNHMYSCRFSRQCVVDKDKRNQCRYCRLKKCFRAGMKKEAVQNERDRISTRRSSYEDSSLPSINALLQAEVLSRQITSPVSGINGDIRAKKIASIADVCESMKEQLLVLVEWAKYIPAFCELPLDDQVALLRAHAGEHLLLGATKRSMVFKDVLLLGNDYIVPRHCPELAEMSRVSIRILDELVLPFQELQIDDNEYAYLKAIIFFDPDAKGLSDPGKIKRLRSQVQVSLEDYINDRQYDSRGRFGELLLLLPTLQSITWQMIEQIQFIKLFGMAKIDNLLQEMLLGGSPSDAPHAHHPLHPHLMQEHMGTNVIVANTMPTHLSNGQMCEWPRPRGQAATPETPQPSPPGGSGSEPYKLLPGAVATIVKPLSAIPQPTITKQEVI
Chain of Nuclear receptor subfamily 4 group A member 2 (Homo sapiens) (P43354 whole entry, looked up, the tested form may be a part): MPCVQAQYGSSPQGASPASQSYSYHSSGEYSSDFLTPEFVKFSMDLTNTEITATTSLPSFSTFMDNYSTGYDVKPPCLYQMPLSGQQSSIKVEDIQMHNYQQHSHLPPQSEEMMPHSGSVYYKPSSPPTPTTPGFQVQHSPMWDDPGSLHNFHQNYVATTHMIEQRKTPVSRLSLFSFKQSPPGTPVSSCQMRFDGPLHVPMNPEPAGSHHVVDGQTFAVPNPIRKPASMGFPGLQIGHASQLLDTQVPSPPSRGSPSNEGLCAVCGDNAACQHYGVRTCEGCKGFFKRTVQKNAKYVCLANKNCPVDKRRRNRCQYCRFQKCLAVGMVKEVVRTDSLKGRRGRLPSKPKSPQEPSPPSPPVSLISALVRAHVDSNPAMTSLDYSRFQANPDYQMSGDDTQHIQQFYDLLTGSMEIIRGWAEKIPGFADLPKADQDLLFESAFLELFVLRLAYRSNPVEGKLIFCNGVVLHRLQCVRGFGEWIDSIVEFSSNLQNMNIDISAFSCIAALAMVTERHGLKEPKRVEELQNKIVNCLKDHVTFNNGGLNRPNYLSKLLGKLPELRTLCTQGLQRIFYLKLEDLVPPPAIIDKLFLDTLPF
Chain of Steroid hormone receptor ERR1 (Homo sapiens) (P11474 whole entry, looked up, the tested form may be a part): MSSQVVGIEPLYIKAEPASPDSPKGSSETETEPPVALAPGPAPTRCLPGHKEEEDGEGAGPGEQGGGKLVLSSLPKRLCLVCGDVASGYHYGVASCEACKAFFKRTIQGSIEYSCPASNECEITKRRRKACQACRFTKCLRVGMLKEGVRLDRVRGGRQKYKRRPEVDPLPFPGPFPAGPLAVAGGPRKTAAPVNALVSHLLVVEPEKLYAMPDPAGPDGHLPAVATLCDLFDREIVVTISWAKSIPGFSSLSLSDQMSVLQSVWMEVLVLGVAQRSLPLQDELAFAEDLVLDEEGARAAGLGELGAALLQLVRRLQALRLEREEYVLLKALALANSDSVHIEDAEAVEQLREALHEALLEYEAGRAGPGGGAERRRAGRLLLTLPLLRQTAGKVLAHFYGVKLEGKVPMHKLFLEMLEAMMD

C=C1[C@H]2CC[C@@H]3[C@H]2C(C)(C)CCC[C@]13C
active: [4] 18.9 µM
not listed: [14] | [15] | [16] | [17] | [18] | [19] | [20]
inactive: all other assays above

CCN(CCC#N)c1ccc(N=Nc2c(Cl)cc([N+](=O)[O-])cc2Cl)cc1
active: [4] 4.92 µM
inactive: [1] | [2] | [5] | [14] | [8] | [9] | [10] | [11] | [12] | [13]

COC(=O)/C=C\C(=O)O
inactive: [1] | [2] | [5] | [7] | [15] | [9] | [10] | [12] | [13]

c1ccc(CCCc2ccncc2)cc1
inactive: [1] | [2] | [5] | [7] | [8] | [9] | [10] | [16] | [11] | [12] | [13]

C=C(C)[C@H]1CC=C(C)CC1
inactive: [1] | [2] | [3] | [5] | [17] | [15] | [10] | [11] | [12] | [13]

O=C(C=Cc1ccccc1)OCc1ccccc1
inactive: [1] | [2] | [4] | [5] | [9] | [10] | [16] | [12] | [13]

O=Nc1ccc(O)cc1
active: [4] 48.5 µM
inactive: [1] | [2] | [5] | [7] | [9] | [10] | [16] | [12]

CC(C)=CCC[C@H](C)CCO
inactive: [1] | [2] | [4] | [5] | [17] | [9] | [10] | [11] | [12] | [13]

CC(C)CCCC(C)CC=O (centres undefined)
inactive: [2] | [4] | [5] | [6] | [9] | [10] | [16] | [11] | [12] | [13]

CCC(Cc1ccccc1)(C(=O)c1ccc(N2CCOCC2)cc1)N(C)C (centres undefined)
inactive: [2] | [19] | [5] | [6] | [8] | [16]
active: [18] 6.85 µM | [4] 1.03 µM | [20] 23.3 µM

O=C(Cl)c1cc(C(=O)Cl)cc(C(=O)Cl)c1
inactive: [5] | [8] | [10] | [16]
active: [2] 132 µM | [18] 46 µM

O=C(/C=C/C=C/c1ccc2c(c1)OCO2)N1CCCCC1
active: [18] 2.53 µM
not listed: [1] | [3] | [7] | [9] | [11] | [14] | [15] | [20]
inactive: all other assays above
